# PubChem BioAssay AID743415 (Broad Institute, 2014)
# Entries with a potency or affinity are not part of this list. A number with no mark means an inactive call.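 How the source made its calls: active means compounds lowering Shn3 expression whose fitted half-maximal concentration is at most twice the top valid dose; inconclusive means flat partial decrease or an invalid curve fit; inactive means the rest.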
# Assay: Shn3 transcript knock-down in Clone20 cells – cell-based, qPCR, cherry-pick, dose response (AID 743415)
# Conditions: Shn3 mRNA qPCR, overnight; series mostly up to 35 µM; relative Shn3 expression (fraction): at the top concentration
row,SMILES,relative Shn3 expression (fraction)
1,c1ccc(-c2noc(-c3ccc4ccccc4c3)n2)nc1,0.683
2,CCOc1ccc(N(C)S(=O)(=O)c2cc(-c3cc(C)no3)ccc2C(C)C)cc1,2.28
3,Cc1ccc([C@@H]2CC(=O)[C@@H]3CN(S(=O)(=O)c4ccccc4C)[C@H](c4ccc(Cl)cc4)C[C@@H]3N2S(=O)(=O)c2ccc(C)cc2)cc1,1.34
4,Nc1ncnc2c1c(-c1ccc(Oc3ccccc3)cc1)cn2C1CCCC1,0.905
5,CCCCN1CC(COCc2ccccc2)Oc2cccc(Oc3ccc(C(C)C)cc3)c2S1(=O)=O (stereo unspecified),1.44
6,O=C(Nc1nc(-c2ccccc2)cs1)C1CCCCN1S(=O)(=O)c1ccccc1 (stereo unspecified),1.36
7,CCn1c(CNC(=O)c2cc(OC)c(OC)c(OC)c2)cc2cc(C)ccc21,1.06
8,CCCOC(=O)c1ccc(OCC(O)Cn2c(C)nc3ccccc32)cc1 (stereo unspecified),1.21
9,CCCCNc1cc(C)nc(NCc2ccccc2)n1,3.52
10,Cc1ccc2nc(NC(=O)C3CCN(S(=O)(=O)c4ccc5c(c4)oc(=O)n5C)CC3)sc2c1,1.28
11,O=C(Nc1ccc(N2CCOCC2)cc1)c1ccc(Cl)c(S(=O)(=O)N2CCCC2)c1,1.52
12,COc1ccc(NS(=O)(=O)c2ccc(OC)c(N(C)S(=O)(=O)c3ccc(Cl)cc3)c2)cc1,1.23
13,O=C(CSc1nnc(-c2cccnc2)s1)Nc1ccnc2ccccc12,0.959
14,CC1Cc2cc(S(=O)(=O)N3CCN(c4ccc(Cl)cc4)CC3)ccc2N1C(=O)C1CC1 (stereo unspecified),1.16
15,O=C(c1cc(COc2ccc3ncccc3c2)on1)N1CCCCCC1,0.889
16,CCN(CC)S(=O)(=O)c1ccc(S(=O)(=O)Nc2c(C)nn(C)c2C)cc1,1.13
17,CN(c1ccccc1)S(=O)(=O)c1cccc(NC(=O)CSc2nncs2)c1,1.14
18,c1ccc(CNc2ncnc3scc(-c4cccs4)c23)nc1,0.593
19,CC(C)(C)C(=O)Nc1ccc(NC(=O)c2ccco2)nc1,0.709
20,CC(C)(C)C(=O)Nc1cc2nn(-c3ccccc3)nc2cc1Cl,0.982
21,COc1cc(NC(=O)c2cccc3c(-c4cccnc4)coc23)cc(OC)c1OC,0.765
